Test results taken from article PMC4336329 (PLoS ONE, 2015).
The whole screen tested about 310,000 compounds, of which about 14,000 (4.5%) showed an effect of 50% or more. The effect is printed as a negative number. Many of the other results were omitted from the sample, so strong results are more common in it than they were.

Biological target: human ether-à-go-go-related gene (hERG) potassium channel (human, UniProt Q12809)
Assay: primary screen, population patch clamp on CHO cells stably expressing hERG; higher = less effect of the substance
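Note: peak tail current of the secondary pulse compared with the same well before compound.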

human ether-à-go-go-related gene (hERG) potassium channel, sequence (Q12809 whole entry, looked up): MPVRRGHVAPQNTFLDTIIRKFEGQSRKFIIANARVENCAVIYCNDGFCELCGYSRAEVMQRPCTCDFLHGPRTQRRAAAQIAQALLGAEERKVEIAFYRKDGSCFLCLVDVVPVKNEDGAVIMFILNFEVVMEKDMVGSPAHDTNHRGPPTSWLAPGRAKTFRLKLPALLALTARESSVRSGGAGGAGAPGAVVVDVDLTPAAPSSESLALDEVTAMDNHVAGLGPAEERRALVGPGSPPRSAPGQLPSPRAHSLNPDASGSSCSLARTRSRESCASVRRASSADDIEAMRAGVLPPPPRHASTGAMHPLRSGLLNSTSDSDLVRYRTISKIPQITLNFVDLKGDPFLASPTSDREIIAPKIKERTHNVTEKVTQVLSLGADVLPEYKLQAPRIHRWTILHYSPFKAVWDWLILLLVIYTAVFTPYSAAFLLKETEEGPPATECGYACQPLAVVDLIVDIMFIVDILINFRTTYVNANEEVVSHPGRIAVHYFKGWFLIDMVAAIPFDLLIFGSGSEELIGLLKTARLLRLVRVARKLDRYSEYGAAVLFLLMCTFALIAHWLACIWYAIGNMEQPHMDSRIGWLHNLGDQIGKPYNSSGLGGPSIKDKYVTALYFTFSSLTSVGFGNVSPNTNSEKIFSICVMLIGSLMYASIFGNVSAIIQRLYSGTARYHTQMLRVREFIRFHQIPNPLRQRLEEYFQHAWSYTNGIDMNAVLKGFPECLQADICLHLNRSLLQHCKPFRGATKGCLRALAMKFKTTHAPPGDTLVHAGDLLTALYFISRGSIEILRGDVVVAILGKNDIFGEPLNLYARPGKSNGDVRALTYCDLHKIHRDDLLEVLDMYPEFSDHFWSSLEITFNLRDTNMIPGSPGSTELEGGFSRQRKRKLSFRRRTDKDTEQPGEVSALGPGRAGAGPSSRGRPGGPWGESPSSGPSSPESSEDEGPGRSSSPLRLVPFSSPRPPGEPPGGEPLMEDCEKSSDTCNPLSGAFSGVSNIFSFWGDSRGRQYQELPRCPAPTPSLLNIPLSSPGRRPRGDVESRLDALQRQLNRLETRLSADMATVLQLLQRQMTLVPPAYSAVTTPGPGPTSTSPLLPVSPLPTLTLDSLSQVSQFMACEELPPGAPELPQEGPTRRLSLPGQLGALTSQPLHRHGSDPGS

First: COc1ccc(N(C(=O)COc2ccccc2)C2C=CS(=O)(=O)C2)cc1 (stereo not drawn)
Second: COC(=O)c1sccc1N/N=C/c1cccc(Oc2ccccc2)c1
The “hERG current change (%, negative = inhibition) at 10uM” value of the first is higher: -1.57% for the first, -7.09% for the second.

Going from `CCC(=O)Nc1c(S(=O)(=O)c2ccc(C)cc2)c2nc3ccccc3nc2n1C(C)c1ccccc1` (stereo not drawn) to `CN(C)S(=O)(=O)c1ccc(N2CCCC2)c(C(=O)NC(c2ccccc2)c2ccccc2)c1`, the “hERG current change (%, negative = inhibition) at 10uM” value rises from -14.9% to 6.73%.

Going from `C=C(C)CN=C1NN=C(c2cc(C)n(-c3ccc(C)cc3)c2C)CS1` to `COc1ccc(N2C(=O)C(OC(C)=O)C2c2ccc(C)cc2)cc1` (stereo not drawn), the “hERG current change (%, negative = inhibition) at 10uM” value rises from 4.06% to 17.3%.

First: O=C(NCCNC(=O)c1ccccc1F)c1ccco1.O=C(O)C(=O)O
Second: CCN(CC)CCNC(=O)c1ccc(NC(=O)c2c(F)cccc2Cl)cc1
The “hERG current change (%, negative = inhibition) at 10uM” value of the first is higher: 13.9% for the first, -12.4% for the second.

Compared with `O=C(CSc1ccc(Cl)cc1)N1CCN(c2ccc(Cl)cc2[N+](=O)[O-])CC1`, `O=C(CSc1ccc(Cl)cc1)N1CCN(c2ccc([N+](=O)[O-])cc2Cl)CC1` is higher in “hERG current change (%, negative = inhibition) at 10uM” value: -61.5% for the first, -59.2% for the second.

Going from `O=C(CN1CCN(c2ccc(Cl)cc2[N+](=O)[O-])CC1)N1CCOCC1` to `O=C(CSc1ccc(Cl)cc1)N1CCN(c2c(Cl)cccc2[N+](=O)[O-])CC1`, the “hERG current change (%, negative = inhibition) at 10uM” value rises from -33.6% to -17.2%.

Going from `O=C(CSc1ccc(Cl)cc1)N1CCCC1` to `CN1CCN(C(=O)CSc2ccc(Cl)cc2)CC1`, the “hERG current change (%, negative = inhibition) at 10uM” value falls from 16.6% to 6.35%.

Going from `CCN1C(=O)c2ccc(C(=O)O)cc2C1=O` to `Cc1nn(C(=O)c2ccco2)c(C)c1CN1C(=O)c2ccccc2C1=O`, the “hERG current change (%, negative = inhibition) at 10uM” value falls from 9.2% to -12.2%.

Compared with `c1ccc(CCNc2ncnc3sccc23)nc1`, `Cc1ccc(F)cc1NC(=O)CN1CCN(c2ccccn2)CC1` is lower in “hERG current change (%, negative = inhibition) at 10uM” value: 26.8% for the first, -35.2% for the second.

First: O=C(c1ccc(Cl)cc1)c1ccc(OCC(=O)N2CCOCC2)cc1
Second: CCOC(=O)N1CCN(C(=O)c2ccc(NC(=O)c3ccc(C)cc3)cc2)CC1
The “hERG current change (%, negative = inhibition) at 10uM” value of the first is lower: -40.8% for the first, -13.3% for the second.

First: COc1ccc([N+](=O)[O-])cc1NC(=O)Cn1ccc(C(F)(F)F)n1
Second: CN(C)S(=O)(=O)c1ccc(N2CCCC2)c(C(=O)NCc2cccc(C(F)(F)F)c2)c1
The “hERG current change (%, negative = inhibition) at 10uM” value of the first is higher: 13.3% for the first, 4.61% for the second.

Compared with `COc1ccc2c(c1)Sc1ccccc1N2CCN(C)C.O=C(O)C(=O)O`, `COc1ccc([C@@H]2Sc3cc(OC)ccc3N(CCN(C(C)C)C(C)C)C(=O)[C@H]2OC(C)=O)cc1.Cl` is lower in “hERG current change (%, negative = inhibition) at 10uM” value: -21.3% for the first, -75% for the second.

First: Cc1ccc(N2C(=O)CC(Sc3ncn[nH]3)C2=O)cc1C (stereo not drawn)
Second: COC(=O)c1c(C)nn(-c2ccc(F)c(Cl)c2)c1-c1cc(C)on1
The “hERG current change (%, negative = inhibition) at 10uM” value of the first is higher: 14.2% for the first, -4.39% for the second.

Compared with `S=C(NCC1CCCO1)N1CCN(c2ccccc2)CC1` (stereo not drawn), `O=C(C1CCCO1)N1CCN(C(c2ccccc2)c2ccccc2)CC1` (stereo not drawn) is lower in “hERG current change (%, negative = inhibition) at 10uM” value: 23.5% for the first, 0.514% for the second.

First: Cc1cc2ccccc2c(=O)[nH]1
Second: CS(=O)(=O)NNC(=O)c1cc2cc3ccccc3nc2s1
The “hERG current change (%, negative = inhibition) at 10uM” value of the first is higher: 16.5% for the first, 9.84% for the second.

Compared with `CCn1c(CNC(=O)C2CCCCC2)cc2cc(C)ccc21`, `CN(C)S(=O)(=O)c1ccc(N2CCCC2)c(C(=O)NCc2ccccc2)c1` is lower in “hERG current change (%, negative = inhibition) at 10uM” value: 28% for the first, -10% for the second.

Compared with `CN(C)c1nc(NCc2ccccc2)nc(SCC(N)=O)n1`, `CN(C)S(=O)(=O)c1ccc(N2CCCC2)c(C(=O)Nc2ccccc2F)c1` is lower in “hERG current change (%, negative = inhibition) at 10uM” value: 7.76% for the first, -14.7% for the second.

Compared with `N=c1c2c(-c3ccccc3)c(-c3ccccc3)oc2ncn1CCN1CCOCC1`, `N=c1c2c(-c3ccccc3)c(-c3ccccc3)oc2ncn1CCCN1CCOCC1` is lower in “hERG current change (%, negative = inhibition) at 10uM” value: -70.8% for the first, -79.2% for the second.

First: COc1ccc(-c2oc3ncn(Cc4ccco4)c(=N)c3c2-c2ccc(OC)cc2)cc1
Second: COc1ccc(-c2oc3ncn(CCN4CCOCC4)c(=N)c3c2-c2ccc(OC)cc2)cc1
The “hERG current change (%, negative = inhibition) at 10uM” value of the first is higher: -49.4% for the first, -70.3% for the second.

First: Cn1c(=O)c2c(-c3ccccc3)n(CCCN3CCOCC3)cc2n(C)c1=O
Second: Cn1c2ccccc2c2ncn(CCCN3CCOCC3)c(=O)c21
The “hERG current change (%, negative = inhibition) at 10uM” value of the first is higher: 16.1% for the first, -16.6% for the second.

Going from `COc1ccc(-c2oc3ncnc(NCCN4CCOCC4)c3c2-c2ccc(OC)cc2)cc1` to `O=c1oc2ccccc2c2c1ncn2CCN1CCOCC1`, the “hERG current change (%, negative = inhibition) at 10uM” value falls from 2.75% to -8.76%.

Compared with `CC(C)Cc1n[nH]c(=O)[nH]1`, `Cc1nnsc1SCC(=O)O` is higher in “hERG current change (%, negative = inhibition) at 10uM” value: -6.31% for the first, -0.15% for the second.

Going from `O=C(Nc1c2c(nn1-c1ccc(F)cc1)CS(=O)C2)c1ccc(S(=O)(=O)N2CCOCC2)cc1` (stereo not drawn) to `CCN(CC)CCNC(=O)c1ccc(NC(=O)c2c(C)nn(-c3ccc(F)cc3)c2Cl)cc1`, the “hERG current change (%, negative = inhibition) at 10uM” value falls from 21.9% to -60%.

Compared with `Cc1cc(NC(=O)c2c(-c3ccccc3Cl)noc2C)no1`, `COc1cc(OC)nc(Oc2ccccc2C(=O)Oc2ccc(Cl)cc2)n1` is lower in “hERG current change (%, negative = inhibition) at 10uM” value: 5.88% for the first, -21.6% for the second.

Going from `COc1ccc(NC(=O)C2=CC(c3ccc(OC)c(OC)c3)=NS(=O)(=O)N2C)cc1` to `COc1cc(-c2nn3c(-c4cccc(C)c4)nnc3s2)cc(OC)c1OC`, the “hERG current change (%, negative = inhibition) at 10uM” value rises from -4% to 13.1%.

Compared with `O=C(NCC1CCCO1)c1cc(-c2ccc(F)cc2)no1` (stereo not drawn), `O=C(N=C1SC2CS(=O)(=O)CC2N1Cc1ccc(F)cc1)C1CCCO1` (stereo not drawn) is lower in “hERG current change (%, negative = inhibition) at 10uM” value: 0.634% for the first, -5.58% for the second.

First: C=CCN1CC2(c3ccccc3)CN(CC=C)CC(c3ccccc3)(C1)C2=O
Second: O=C1C2(c3ccccc3)CN(CCO)CC1(c1ccccc1)CN(CCO)C2
The “hERG current change (%, negative = inhibition) at 10uM” value of the first is lower: -19.3% for the first, -10.6% for the second.

Compared with `O=C1C2(c3ccccc3)CN(CCCO)CC1(c1ccccc1)CN(CCCO)C2`, `CC(=O)c1ccc(OCC(O)CN2CCN(c3ccccn3)CC2)cc1.Cl` (stereo not drawn) is higher in “hERG current change (%, negative = inhibition) at 10uM” value: -50.4% for the first, -25.8% for the second.

Compared with `CCOC(=O)C1CCN(C(=O)CN2C(=O)CSc3ccc(S(=O)(=O)N4CCOCC4)cc32)CC1`, `CN(C)S(=O)(=O)c1ccc(N2CCCC2)c(C(=O)NNC(=O)COc2ccccc2Cl)c1` is lower in “hERG current change (%, negative = inhibition) at 10uM” value: -22.6% for the first, -30.3% for the second.

Compared with `CCc1ccccc1NC(=O)c1cc(S(=O)(=O)N(C)C)ccc1N1CCCC1`, `CN(C)S(=O)(=O)c1ccc(N2CCCC2)c(C(=O)Nc2ccccc2Br)c1` is lower in “hERG current change (%, negative = inhibition) at 10uM” value: -32.2% for the first, -58.3% for the second.

First: CN(C)S(=O)(=O)c1ccc(N2CCCC2)c(C(=O)NNC(=O)COc2ccccc2F)c1
Second: Cc1ccccc1OCC(=O)NNC(=O)c1cc(S(=O)(=O)N(C)C)ccc1N1CCCC1
The “hERG current change (%, negative = inhibition) at 10uM” value of the first is lower: -61.4% for the first, 0.0569% for the second.

First: CN(CC(=O)Nc1ccccc1Br)C(=O)c1cc(S(=O)(=O)N(C)C)ccc1N1CCCC1
Second: CSc1ccccc1NC(=O)c1cc(S(=O)(=O)N(C)C)ccc1N1CCCC1
The “hERG current change (%, negative = inhibition) at 10uM” value of the first is higher: -8.64% for the first, -54.7% for the second.

Compared with `CN(C)S(=O)(=O)c1ccc(N2CCCC2)c(C(=O)Nc2ccc(Br)cc2F)c1`, `CN(C)S(=O)(=O)c1ccc(N2CCCC2)c(C(=O)Nc2ccc(F)cc2F)c1` is lower in “hERG current change (%, negative = inhibition) at 10uM” value: 3.03% for the first, -33.2% for the second.

Going from `CN(C)S(=O)(=O)c1ccc(N2CCCC2)c(C(=O)NCc2ccc(Cl)cc2)c1` to `CN(C)S(=O)(=O)c1ccc(N2CCCC2)c(C(=O)Nc2ccccc2OC(F)F)c1`, the “hERG current change (%, negative = inhibition) at 10uM” value rises from -68.5% to -54.2%.

Going from `CC1(C)C=C2[C@H]3CC[C@@H]4[C@@]5(C)CCC(=O)C(C)(C)[C@@H]5CC[C@@]4(C)[C@]3(C)CC[C@@]2(C(=O)O)CC1` to `Cc1cc(C)cc(OCc2ccc(C(=O)NC3CCOC3=O)o2)c1` (stereo not drawn), the “hERG current change (%, negative = inhibition) at 10uM” value rises from -1.05% to 15.9%.

Compared with `CCN(CC)C(=O)C(=O)N/N=C/c1cccc(Br)c1`, `CCN(CC)CCNC(=O)c1ccc(NC(=O)c2ccc(F)cc2)cc1` is lower in “hERG current change (%, negative = inhibition) at 10uM” value: -8.07% for the first, -43.6% for the second.

First: CCN(CC1COc2ccccc2O1)C(=S)NC1CC2CCC1C2 (stereo not drawn)
Second: O=C(Nc1nccs1)C(c1ccccc1)N1CCCC1 (stereo not drawn)
The “hERG current change (%, negative = inhibition) at 10uM” value of the first is higher: 1.34% for the first, -7.89% for the second.

Compared with `CC1S/C(=N/N=C/c2ccco2)N(Cc2ccc(F)cc2)C1=O` (stereo not drawn), `Cc1c(CN2CC[C@@H](N3CCN(c4ccccn4)CC3)[C@H](O)C2)[nH]c2ccc(F)cc12` is lower in “hERG current change (%, negative = inhibition) at 10uM” value: -11.3% for the first, -60.9% for the second.

First: Cc1nn(C)c(=O)n1N(C)c1ncc(C(F)(F)F)cc1Cl
Second: Cc1[nH]c2ccc(C(=O)N3CCN(c4ccccn4)CC3)cc2c1C
The “hERG current change (%, negative = inhibition) at 10uM” value of the first is higher: 23.8% for the first, -2.92% for the second.

First: O=C(O)CCSc1nnc(SCC(=O)NCC(F)(F)F)s1
Second: Cl.OC(COCc1ccc(Cl)cc1)CN1CCN(c2ccccn2)CC1 (stereo not drawn)
The “hERG current change (%, negative = inhibition) at 10uM” value of the first is higher: 7.55% for the first, -66.4% for the second.

First: OC(c1ccc(Cl)cc1)C(O)c1nc2ccccc2[nH]1 (stereo not drawn)
Second: OC(COc1ccc(Cl)cc1)CN1CCN(c2ccccn2)CC1 (stereo not drawn)
The “hERG current change (%, negative = inhibition) at 10uM” value of the first is higher: -2.47% for the first, -68% for the second.

Going from `Cc1cc(OCC(O)CN2CCN(c3ccccn3)CC2)cc(C)c1Cl.Cl` (stereo not drawn) to `CC(C)c1ccc(OCC(O)CN2CCN(c3ccccn3)CC2)cc1.Cl` (stereo not drawn), the “hERG current change (%, negative = inhibition) at 10uM” value falls from -0.237% to -63.7%.

Compared with `CC(C)(C)c1ccc(OCC(O)CN2CCN(c3ccccn3)CC2)cc1.Cl` (stereo not drawn), `OC(COc1ccc2cc(Br)ccc2c1)CN1CCN(c2ccccn2)CC1` (stereo not drawn) is higher in “hERG current change (%, negative = inhibition) at 10uM” value: -16% for the first, 1.85% for the second.

For `OC(CN1CCN(c2ccccn2)CC1)Cn1c2ccc(Cl)cc2c2cc(Cl)ccc21` (stereo not drawn), the “hERG current change (%, negative = inhibition) at 10uM” value was 0.599%.
